This is part of a sample that, as a whole, favours compounds with a hit. Of some 79,000 tested, about 15% had one in any assay. Unmarked numbers belong to inactive results. Calls of active or inactive are those of the source. Cut-off read from the data, not from the text of the source: active = growth inhibition above about 70%; inactive = the rest.

Assay [1] in a line: NCI Yeast Anticancer Drug Screen. Data for the rad50 strain (AID 155).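 Note: 0% = growth of vehicle-only cultures of the same strain.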 The following applies: S. cerevisiae rad50 strain growth inhibition; at 50.0 µM; active compounds read high. In short, it runs like this:
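Genetically altered yeast (DNA repair pathway); compound treatment; growth inhibition vs vehicle ctrl.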

Assay [2] can be described thus: NCI Yeast Anticancer Drug Screen. Data for the mec2-1 strain (AID 157). Particulars: S. cerevisiae mec2-1 strain, at 50.0 µM, active compounds read high. In short, it runs like this: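 Yeast mec2-1 mutant treated with compound. Readout: growth inhibition vs vehicle controls.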
Assay [3] can be described thus: NCI Yeast Anticancer Drug Screen. Data for the sgs1 mgt1 strain (AID 161).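 Note: 0% = growth of cultures given vehicle only.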 The following applies: S. cerevisiae sgs1 mgt1 strain, at 50.0 µM, active compounds read high. The gist of the method:
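Inhibition of yeast growth, normalised to vehicle-treated controls, is reported for a strain bearing genetic alterations in DNA damage repair.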

Assay [4] can be described thus: NCI Yeast Anticancer Drug Screen. Data for the cln2 rad14 strain (AID 165).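 Note: 0% = growth equal to vehicle treated cultures.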 The following applies: S. cerevisiae cln2 rad14 strain, at 50.0 µM, active compounds read high. The gist of the method: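 cln2 rad14 yeast strain; compound exposure; growth inhibition read vs vehicle controls.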
A short description of assay [5]: NCI Yeast Anticancer Drug Screen. Data for the bub3 strain (AID 167). Particulars: S. cerevisiae bub3 mutant strain, at 50.0 µM, active compounds read high. In short, it runs like this:
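Yeast carrying a defined mutation is treated with each compound, and growth is compared with that of vehicle-exposed cells to give inhibition.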

Assay [6] can be described thus: NCI Yeast Anticancer Drug Screen. Data for the mlh1 rad18 strain (AID 175). The following applies: S. cerevisiae mlh1 rad18 strain growth inhibition; at 50.0 µM; active compounds read high. The gist of the method: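 Yeast w/ defined DNA-repair lesions; compound exposure; growth vs vehicle controls → % inhibition.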

Turning to `Nc1ncc([N+](=O)[O-])c(N)n1`, the growth inhibition in assay [1] was 2.75%; in assay [2] it was 5.45%; in assay [3], 7.75%; in assay [4] it was 0.7%; in assay [5], -13.8%; in assay [6], 15.9%.

With `CCCC(O)c1ccccc1` (stereo unspecified), the growth inhibition was 31.2% in assay [1]; 35.8% in assay [2]; -9.65% in assay [3]; 5.3% in assay [4]; 3.7% in assay [5]; 18.9% in assay [6].

For the molecule `COc1cc(C(=O)N2CCCCCCC2)cc(OC)c1OC`, the growth inhibition in assay [1] was -13.8%; in assay [2] it was 38.5%; in assay [3], 10.9%; in assay [4], -19.7%; in assay [5], 28.7%; in assay [6], -6.45%.

Consider `CN(C)c1nnnn1-c1ccccc1`, for which the growth inhibition in assay [1] is 5.15%; in assay [2] it was 5.05%; in assay [3], 12.3%; in assay [4], -21.9%; in assay [5], 9.5%; in assay [6], 0.45%.

For `O=[N+]([O-])c1ccc(N=NC(=S)NNc2ccccc2)cc1`, the growth inhibition was 38.9% in assay [1]; 0.65% in assay [2]; 39.5% in assay [3]; -3.35% in assay [4]; 20.2% in assay [5]; 23.5% in assay [6].

Turning to `CCCCCNC(=O)CCC`, the growth inhibition in assay [1] was 22.6%; in assay [2] it was 1.2%; in assay [3], 25.6%; in assay [4] it was 5.6%; in assay [5], 7.05%; in assay [6] it was 40.9%.

As for `CCCCCCCCCCCCC#N`, the growth inhibition was -20.8% in assay [1]; -16.1% in assay [2]; -1.15% in assay [3]; -32.9% in assay [4]; -5.2% in assay [5]; 7.85% in assay [6].

Turning to `CCCCN(CCCC)CCCNC(=O)OCC`, the growth inhibition in assay [1] is -4.2%; in assay [2] it was -22.9%; in assay [3], -7%; in assay [4], 14.6%; in assay [5] it was -26.8%; in assay [6], -6.2%.

Consider `O=C(OCC(COC(=O)c1ccccc1)OC(=O)c1ccccc1)c1ccccc1`, for which the growth inhibition was -7.15% in assay [1]; 2.15% in assay [2]; 8.8% in assay [3]; -24.6% in assay [4]; 38.8% in assay [5]; 0.65% in assay [6].

In the case of `C=C(C(=C)N1N=NC2C3CCC(C3)C21)N1N=NC2C3CCC(C3)C21` (stereo unspecified), the growth inhibition is -5.9% in assay [1]; -15.9% in assay [2]; 10.3% in assay [3]; 7.15% in assay [4]; -4.75% in assay [5]; -7.95% in assay [6].

As for `Nc1ccc(CCCCc2ccc(Cl)cc2Cl)cc1`, the growth inhibition in assay [1] is 98.2% (active); in assay [2], 98.2% (active); in assay [3], 98.5% (active); in assay [4] it was 98.1% (active); in assay [5] it was 98% (active); in assay [6], 98% (active).

For the molecule `Clc1ccc2c(Cl)ncnc2c1I`, the growth inhibition in assay [1] is -2.5%; in assay [2], -13.8%; in assay [3], 28.9%; in assay [4], 3%; in assay [5], 4.4%; in assay [6], -4.2%.

For the molecule `OC(C(=S)N1CCOCC1)(c1ccccc1)c1ccccc1`, the growth inhibition in assay [1] was 5.35%; in assay [2] it was 17.6%; in assay [3], -5%; in assay [4] it was 25.8%; in assay [5], 17.7%; in assay [6], -12.2%.

Regarding `COc1ccc2c(c1)C1c3ccccc3CCN1CCC2` (stereo unspecified), the growth inhibition in assay [1] was 20.8%; in assay [2], 20.9%; in assay [3] it was -23.1%; in assay [4], 24.1%; in assay [5] it was -8.4%; in assay [6] it was 6%.

On to `COc1ccc(-c2c(-c3ccccc3)oc(/N=C/c3ccccc3)c2-c2ccccc2)cc1`, for which the growth inhibition in assay [1] is 8.35%; in assay [2], -0.75%; in assay [3], 4.9%; in assay [4], -2.8%; in assay [5] it was 2.25%; in assay [6], 13.8%.

For the molecule `CCOC(=O)/C(C#N)=C(\CC)c1ccccc1`, the growth inhibition was -8.5% in assay [1]; -8.85% in assay [2]; -3.85% in assay [3]; -0.15% in assay [4]; -8.85% in assay [5]; -21.5% in assay [6].

For `O=C(OCc1ccccc1)/C(c1ccccc1)=[N+]1/C(=S)Nc2ccc([N+](=O)[O-])cc21`, the growth inhibition was 3% in assay [1]; -5% in assay [2]; 1.6% in assay [3]; 3.8% in assay [4]; 13.9% in assay [5]; 7.9% in assay [6].

Consider `COc1ccc(C(c2c(O)c3ccccc3oc2=O)N2CCCC2)c(OC)c1` (stereo unspecified), for which the growth inhibition in assay [1] was 7.7%; in assay [2], -5.7%; in assay [3], -3.25%; in assay [4], -25.1%; in assay [5] it was -1.15%; in assay [6], -3.3%.

As to `CCOC(=O)C1Sc2ccccc2N=C1C` (stereo unspecified), the growth inhibition in assay [1] is 0%; in assay [2], -15.8%; in assay [3], -2.45%; in assay [4], -1.25%; in assay [5], -10.6%; in assay [6], 2.6%.

Turning to `O=C(CCc1cccs1)OC1CCCCC1`, the growth inhibition in assay [1] is 9%; in assay [2] it was 7.05%; in assay [3] it was 4.4%; in assay [4], 13.6%; in assay [5], 9.35%; in assay [6] it was 20.9%.

As for `CC(=O)Nc1c(C)cccc1F`, the growth inhibition in assay [1] was 2.35%; in assay [2], 6.45%; in assay [3] it was -3.95%; in assay [4] it was 12.1%; in assay [5] it was 3.3%; in assay [6], -12.4%.

For the origin of these results see PubChem BioAssay (NCI).
